Data on 1 compound can be found in PubChem BioAssay (NCATS).

Inconclusive results are not listed. Entries that show only a call come without a potency. Activity calls are given as the source filed them. Calls come from the whole dose curve; as a rule, active = well fitted inhibition curve with a large enough effect; inconclusive = small, poorly fitted or top-dose-only effect; inactive = flat fitted curve, though single readings scatter.

The experiment deals with astro (control astrocytes). The experiment is described as follows: Drug repurposing screens with cells derived from glioblastoma tumor samples (AID 1345199). Note: nearly all actives have a fitted effect of over 40% in size. To be noted: viability, ATP luminescence, 48 h; series mostly up to 45.9 µM. Summed up:
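Four patient lines of CD133+ GBM neurospheres were screened at several concentrations; hits were retested in those lines plus three slower-growing GBM lines, using 48-hour treatment and ATP-based viability.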

On to `Nc1ccc(N)c([N+](=O)[O-])c1`, for which the Potency entry was “inactive”.
